# Source: PubChem BioAssay
# ELG1 genotoxic: genotoxicity induction in ELG1-luciferase HEK293T cells | HEK293T ELG1-luciferase reporter, luminescence, 16 h | Potency, µM (top dose mostly 46 µM), without a hit: top-dose activity change, positive = activation, actives largely listed as activators | hit rate 1.3% among 330,000; further: % of control where 0% means no effect; nearly all actives have a fitted effect of over 60% in size
#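 Reporter readout depends on ELG1 protein level, which increases with genetic stress. After 16 hr compound exposure at 37 °C, luciferase activity was quantified using ONE-Glo.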
# Rab9 promoter act: activates the Rab9 promoter; Potency, µM (series often up to 9.22 µM), without a hit: at the top dose activation, negative = inhibition, hits mostly activators; AID 485297; hit rate 2.8% among 320,000; Huh7 Rab9 promoter-luciferase reporter, luminescence, 24 h; further: % of control where 0% means no effect; nearly all actives have a fitted effect of over 60% in size
#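 Huh7 reporter line, Rab9 promoter upstream of luciferase. Compound exposure 24 h at 37 °C in reduced-serum medium with 10% FBS. Read-out: luminescence.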
# SMN2 splice up: SMN2 splice variant enhancement; HEK293 SMN2-luciferase splicing reporter, luminescence, 30-36 h; Potency, µM (top dose mostly 46.1 µM), inactives show at the top dose activity change, positive = activation, actives largely listed as activators; hit rate 2.8% among 210,000; AID 1458; further: % of control where 0% means no effect; nearly all actives have a fitted effect of over 55% in size
#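 HEK293 cells carry an SMN2 […]–luciferase reporter in which exon 7 inclusion puts luciferase in frame. Cells were plated 10-12 h before compound addition, then incubated 30-36 h at 37C. ONE-Glo luminescence was read; sodium butyrate at 4.5 mM final served as control.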
# FLuc modulator: counter-screen for miR-21 project: firefly luciferase inhibitors or activators; P08659; Potency, µM (series often up to 57.5 µM), without a hit: at the highest dose activity change, negative = inhibition, actives largely listed as inhibitors; hit rate 6.9% among 360,000; purified FLuc, Km substrates, luminescence inhibition; AID 588342;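 further: plate controls were vehicle for no effect and reference inhibitor for full effect; nearly all actives have a fitted effect of over 55% in size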
# Target sequence (P08659 whole entry, looked up): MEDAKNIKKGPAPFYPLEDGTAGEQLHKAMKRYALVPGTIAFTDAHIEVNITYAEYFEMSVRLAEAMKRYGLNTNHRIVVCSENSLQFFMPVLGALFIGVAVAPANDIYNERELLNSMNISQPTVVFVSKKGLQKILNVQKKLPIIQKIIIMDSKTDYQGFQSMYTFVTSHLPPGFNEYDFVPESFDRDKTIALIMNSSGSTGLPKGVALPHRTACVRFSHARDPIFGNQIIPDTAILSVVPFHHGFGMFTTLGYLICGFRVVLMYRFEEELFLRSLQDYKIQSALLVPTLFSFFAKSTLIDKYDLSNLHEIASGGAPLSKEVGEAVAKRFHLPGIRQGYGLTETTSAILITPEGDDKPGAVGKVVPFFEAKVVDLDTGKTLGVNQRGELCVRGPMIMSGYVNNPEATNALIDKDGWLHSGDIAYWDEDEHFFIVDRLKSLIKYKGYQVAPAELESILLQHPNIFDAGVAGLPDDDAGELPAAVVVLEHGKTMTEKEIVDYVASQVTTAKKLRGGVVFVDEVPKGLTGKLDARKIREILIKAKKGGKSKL
#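 Purified P. pyralis luciferase, 10 nM final, with Km-level 10 uM D-luciferin and 10 uM ATP in 50 mM Tris acetate pH 7.5, 10 mM Mg acetate, 0.01% Tween-20, 0.05% BSA; 6-point qHTS titration about 60 µM downward; luminescence read.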
# NPC1 promoter act: activates the NPC1 promoter. AID 485313. hit rate 2.4% among 320,000. Potency, µM (top dose mostly 9.22 µM), inactives show at the highest dose activation, actives largely listed as activators. Huh7 NPC1 promoter luciferase reporter, 24 h; further: % of control where 0% means no effect; nearly all actives have a fitted effect of over 60% in size
#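 Stable NPC1-promoter luciferase Huh7 line; cpd (DMSO) 24 h, 37 °C, 5% CO2; Amplite luciferase reagent 10 min RT; luminescence readout. qHTS format.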
# Starred values were filed as active, the others as inactive; ? = inconclusive; / = no result shown; [ ] = another dose, or the depositor's remark. This is a sample that favours compounds with a hit; in the whole collection about 7.4% have one here. The call rests on the fitted dose curve; in most records, active means well fitted curve in the direction sought with a large enough effect; inconclusive means small, poorly fitted or top-dose-only effect, or another doubt; inactive means no such curve, though single readings can be large; an effect the other way counts as inactive or inconclusive. Potency means the concentration at half of the fitted maximal effect.
SMILES,ELG1 genotoxic,Rab9 promoter act,SMN2 splice up,FLuc modulator,NPC1 promoter act
CCC(=O)NCCc1nc2cc(NC(=O)c3cccc(Br)c3)ccc2n1C,/,/,/,21.3µM*,/
COc1cc(/C=N/NS(=O)(=O)c2ccc(C)cc2)ccc1OCc1cccc(C(=O)O)c1,20.2%,0.891µM*,3.55µM*,0.426µM*,2µM*
O=C(Cc1csc(NC(=O)Nc2ccc(Cl)cc2)n1)NCc1cccnc1,-0.3%,23.8%,/,3.01µM*,23.8%
CCOC(=O)C1(C)C=C(Nc2cccc(C)c2)C(=O)N1c1ccccc1 (configuration not stated),/,/,-11.3%,-7.7%,/
COc1ccc(Nc2nc3cc(Cl)c(Cl)cc3n3cnnc23)cc1Cl,/,/,4.8%,-10.2%,/
O=C(N/N=C/c1cc(Cl)cc([N+](=O)[O-])c1O)c1ccc2c(c1)OCO2,19.4%,-4.0%,/,10.7µM*,-15.0%
CC(=O)c1cccc(OCc2cc(C(=O)NCCC3=CCCCC3)no2)c1,?,?,/,9.53µM*,2.51µM*
CC1CCCCC1NC(=O)c1cc(S(=O)(=O)N2CCOCC2)ccc1Cl (configuration not stated),-1.5%,/,/,/,/
N#C/C(=C\c1ccc(-c2ccc(C(=O)O)cc2)o1)C(=O)NCC1CCCO1 (configuration not stated),6.1%,24.5%,?,?,?
CC(C)COc1cccc(-c2cc(C(=O)Nc3ccon3)c3ccccc3n2)c1,-18.6%,-0.2%,/,?,-2.2%
COc1ccc(/C=N/N2CCN(c3ccccc3OC)CC2)cc1Br,12.1%,22.3%,/,15.1µM*,21.0%
Cc1nc(NCc2ccccc2)c2nc(-c3ccccc3)n(CCCN(C)C)c2n1,/,/,-4.0%,/,/
COc1ccccc1NC(=O)c1ccc2c(c1)OCO2,10.3µM*,3.98µM*,/,15.1µM*,2.51µM*
Cc1noc(C)c1C(=O)N1CCC2(CC1)CN(c1cccc(-c3ccccc3)c1)C2,/,/,-64.4%,/,/
CC(=O)c1ccc(OCc2cc(C(=O)NC3CCCCC3)no2)cc1,-6.1%,3.98µM*,/,?,3.55µM*
Cc1ccc(COC(=O)c2[nH]c3c(c2C)C(=O)CC(c2ccc(Cl)cc2)C3)cc1 (configuration not stated),/,/,-10.3%,0.7%,/
COc1cccc(NC(=O)Cn2c(=O)n(-c3ccc(C)cc3)c(=O)c3ccc(C(=O)NCc4ccco4)cc32)c1,/,/,-11.5%,0.4%,/
O=C(Nc1nc2ccccc2[nH]1)c1ccccc1F,?,-22.4%,/,0.19µM*,?
C[C@H](CO)N1C[C@H](C)[C@@H](CN(C)Cc2ccccc2)Oc2c(NC(=O)C3CC3)cccc2C1=O,-3.6%,/,/,/,/
Cc1noc(C)c1S(=O)(=O)Nc1ccc2c(c1)C(=O)N([C@H](C)CO)C[C@@H](C)[C@@H](CN(C)Cc1ccc3c(c1)OCO3)O2,0.4%,/,/,/,/
CC(=O)Nc1ccc(NC(=O)C(C)OC(=O)C2CCCCC2)cc1 (configuration not stated),0.3%,-8.1%,/,5.9%,1.5%
O=C(OCC(=O)N1CCN(C(=O)c2ccco2)CC1)c1cc(-c2ccccc2)nc2ccccc12,-11.8%,8.5%,1.1%,15.1µM*,-2.2%
N#Cc1ccccc1OCC(=O)Nc1ccc2c(c1)OCCCO2,25.9%,3.16µM*,/,16.9µM*,2.24µM*
COc1cccc(C(=O)NCCCNC(=O)c2ccccn2)c1,-4.4%,-3.8%,/,-2.0%,-0.5%
N#Cc1ccc(C(=O)Nc2nc3ccccc3[nH]2)cc1,?,1.78µM*,/,2.39µM*,1.78µM*
SMILES,ELG1 genotoxic,Rab9 promoter act,SMN2 splice up,FLuc modulator,NPC1 promoter act
O=Cc1ccc(OCc2ccccn2)cc1,14.5%,-2.6%,15.8µM*,?,-0.9%
O=C(C[n+]1ccccc1)Nc1c(Cl)cc(Cl)cc1Cl,2.5%,?,/,?,6.1%
CCN1C(=O)CSC1=Nc1cccc(C(=O)O)c1,-0.3%,-0.3%,/,3.0%,-4.1%
S=C(NCCc1ccccc1)Nc1ccc(Nc2ccccc2)cc1,-13.5%,-15.2%,/,-7.5%,1.0%
O=C(NCCc1ccc(O)cc1)c1ccc(Cl)cc1,?,?,31.6µM*,12µM*,?
CSc1ncc(-c2ccc(Cl)cc2)[nH]1,?,3.16µM*,/,9.53µM*,3.16µM*
Cc1c(C(=O)N2CCOCC2)c(S(=O)(=O)Nc2cccc(C#N)c2)c(C)n1C,-0.6%,-3.5%,/,-2.2%,1.8%
O=C(Cc1ccc(Cl)c(Cl)c1)OCC(=O)c1ccc[nH]1,-1.2%,3.3%,-12.6%,-13.2%,-5.8%
O=C(Nc1cccc(NC(=O)c2ccco2)c1)c1ccc2c(c1)OCCO2,-0.4%,13.1%,19.8%,9.53µM*,3.6%
O=C(CCC(=O)c1cccs1)OCC(=O)c1ccccc1F,3.2%,8.7%,/,19µM*,4.5%
Cc1c(C(=O)O/N=C(\N)c2ccccn2)cccc1[N+](=O)[O-],2.06µM*,0.794µM*,/,0.301µM*,3.16µM*
CC1Cc2ccccc2N1S(=O)(=O)c1nnc(NC(=O)c2ccccc2Br)s1 (configuration not stated),/,/,/,-2.1%,/
COc1ccccc1/C=N/N(C(C)=O)c1nc(-c2ccc(F)cc2)cs1,?,6.31µM*,?,-0.4%,?
Nc1nc(SCC(=O)Nc2ccc(OCc3ccccc3)cc2)n[nH]1,3.2%,?,/,?,?
O=C(OCc1nc2ccc(Cl)cc2n1CCO)c1ccccc1,1.7%,3.3%,2.3%,0.9%,1.5%
O=C(Nc1nnc(C2CCCO2)s1)c1cccs1 (configuration not stated),?,15.1%,12.6µM*,?,28.9%
CC(C)c1nnc(NC(=O)CCC(=O)Nc2ccccc2)s1,-0.1%,1.2%,/,0.6%,-2.9%
O=C(CSc1nc(-c2ccccc2)[nH]c1-c1ccccc1)Nc1ccc2c(c1)OCCO2,/,/,-1.9%,9.53µM*,/
Cc1cc2nc(-c3ccc(SCC(=O)N4CCOCC4)nc3)[nH]c2cc1C,2.0%,3.55µM*,?,0.675µM*,?
COc1ccccc1CN1CC(C(=O)N2CCCCO2)CCC1=O (configuration not stated),?,?,/,?,25.7%
Cc1ccc(-c2nnc(-c3cccs3)o2)cc1,5.17µM*,1.58µM*,12.6µM*,6.75µM*,3.55µM*
CC1Cc2ccccc2N1C(=O)COC(=O)/C=C/c1ccc(F)cc1 (configuration not stated),0.7%,-0.6%,/,4.0%,-6.9%
NC(=O)c1c(NC(=O)c2ccccc2Cl)sc2c1CCC2,?,?,/,15.1µM*,?
CCN(CC)CCCC(C)Nc1nc(C)cc(Nc2ccc3nc(C)cc(N)c3c2)n1 (configuration not stated),/,/,-7.7%,/,/
COc1cc(OC)cc(C(=O)Nc2ccc(NC(=O)c3ccco3)c(C)c2)c1,?,15.4%,/,12µM*,19.8%
COc1ccccc1NC(=O)Nc1ccc(CC#N)cc1,?,?,/,21.3µM*,?
CSc1ccc(CNC(=O)c2sc3ncnc(N(C)C4CCCCC4)c3c2C)cc1,/,/,/,-2.3%,/
CC(=O)N1CCOc2ccc(S(=O)(=O)NCC3CCC(C(=O)Nc4ccc(C)cn4)CC3)cc21 (configuration not stated),-11.0%,-26.6%,/,0.7%,-23.3%
OCCCNc1ncnc2c1cnn2-c1ccc(Cl)cc1,?,0.282µM*,/,1.9µM*,0.199µM*
